The panel holds about 83,000 compounds, 20% with a hit somewhere; the sample as a whole holds those more often.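 Assay: single dose, 48 h. Readout: percent growth (0 = no net growth; negative = cell death). Active: <10.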 A number with no mark means an inactive call. Activity calls are given as the source filed them.

Holding throughout (test): NCI-60 one-dose screen, 48 h (100 = growth as untreated, 0 = no growth, -100 = all killed)
One experiment concerns NCI-H23 lung. The conditions noted are these: 10 µM unless noted.
Another experiment concerns NCI-H226 lung. The conditions noted are these: 10 µM unless noted.
For the next experiment, the system named is NCI-H322M lung. The conditions noted are these: 10 µM unless noted.
The subject of another experiment is HOP-62 NSCLC. The settings on record: 10 µM unless noted.
A further experiment concerns NCI-H460 lung. The conditions noted are these: 10 µM unless noted.
A further experiment relates to HOP-92 NSCLC. The conditions noted are these: 10 µM.
The subject of another experiment is A549/ATCC NSCLC. The settings on record: 10 µM unless noted.
The subject of another experiment is 786-0 renal. The conditions noted are these: 10 µM unless noted.
Another experiment has as its system COLO 205 colon. The settings on record: 10 µM unless noted.
For the next experiment, the system named is DU-145 prostate. The conditions noted are these: 10 µM unless noted.
For a further experiment, the system named is K-562 leukemia. The conditions noted are these: 10 µM unless noted.
The subject of a further experiment is MALME-3M melanoma. The conditions noted are these: 10 µM unless noted.
The next experiment relates to MDA-MB-231 breast. The settings on record: 10 µM unless noted.
The subject of a further experiment is RXF 393 renal. The conditions noted are these: 10 µM unless noted.
The subject of another experiment is SF-268 CNS. The settings on record: 10 µM unless noted.
A further experiment has as its system SF-295 CNS. The conditions noted are these: 10 µM unless noted.
A further experiment relates to SF-539 CNS. The settings on record: 10 µM unless noted.
A further experiment has as its system UACC-257 melanoma. The conditions noted are these: 10 µM unless noted.
For a further experiment, the system named is M14 melanoma. The conditions noted are these: 10 µM unless noted.

Consider `NC(=O)c1cccc(-n2ccc3cc(NC(=O)Nc4ccc(N5CCOCC5)c(C(F)(F)F)c4)ccc32)n1`, for which the growth was 12.3% with NCI-H23 lung; -3.89% (active) in the experiment on NCI-H226 lung; 15.8% in the experiment on NCI-H322M lung; 1.56% (active) in the experiment with HOP-62 NSCLC; 0.481% (active) in the experiment on NCI-H460 lung; -16.5% (active) in the experiment on HOP-92 NSCLC. In addition, the growth in the experiment with A549/ATCC NSCLC is 10.5%; in the experiment with 786-0 renal, -41.8% (active); in the experiment with COLO 205 colon, -48.3% (active); in the experiment with DU-145 prostate it was 13.2%; in the experiment on K-562 leukemia, -22.9% (active); in the experiment on MALME-3M melanoma it was 12.3%. In addition, the growth with MDA-MB-231 breast was 16%; in the experiment on RXF 393 renal, -46.4% (active); with SF-268 CNS, 3.3% (active); in the experiment on SF-295 CNS, -45.7% (active); in the experiment on SF-539 CNS, -20.5% (active); in the experiment with UACC-257 melanoma, 35.7%. For the same molecule, the growth in the experiment with M14 melanoma was 16.7%.

Consider `CC1(C)CC[C@]2(C(=O)N3CCOCC3)CC[C@]3(C)C(=CC[C@@H]4[C@@]5(C)C/C(=C/c6ccccn6)C(=O)C(C)(C)[C@@H]5CC[C@]43C)[C@@H]2C1`, for which the growth is 60.2% in the experiment on NCI-H23 lung; 76.2% with NCI-H226 lung; 103% in the experiment with NCI-H322M lung; 78.5% with HOP-62 NSCLC; 54.9% in the experiment with NCI-H460 lung; 51.1% in the experiment with HOP-92 NSCLC. Also, the growth is 54.5% in the experiment with A549/ATCC NSCLC; 64.4% in the experiment on 786-0 renal; 74.2% in the experiment on COLO 205 colon; 62.3% in the experiment with DU-145 prostate; 34.5% in the experiment with K-562 leukemia; 88.7% in the experiment on MALME-3M melanoma. The growth is 55.2% in the experiment with MDA-MB-231 breast; 3.83% (active) with RXF 393 renal; 59.6% in the experiment with SF-268 CNS; 75.1% in the experiment with SF-295 CNS; 94% with SF-539 CNS; 59.6% in the experiment on UACC-257 melanoma. The growth in the experiment with M14 melanoma was 77.9%.

Turning to `C=CC(=O)N1CC=C(c2cc3c(N[C@H](C)c4ccccc4)ncnc3[nH]2)CC1`, the growth in the experiment with NCI-H23 lung is 78.4%; with NCI-H226 lung, 58.7%; with NCI-H322M lung, 27.2%; in the experiment with HOP-62 NSCLC, 58.1%; with NCI-H460 lung, 101%; in the experiment with HOP-92 NSCLC, 39%. Also, the growth was 60.4% in the experiment with A549/ATCC NSCLC; 49.9% with 786-0 renal; 92.1% with COLO 205 colon; 40.3% in the experiment with DU-145 prostate; 84.2% in the experiment with K-562 leukemia; 104% in the experiment with MALME-3M melanoma. For the same molecule, the growth in the experiment with MDA-MB-231 breast was 47.8%; in the experiment on RXF 393 renal, -27.6% (active); in the experiment on SF-268 CNS, 63.4%; in the experiment with SF-295 CNS it was 79%; in the experiment on SF-539 CNS it was 60.1%; in the experiment on UACC-257 melanoma it was 102%. In addition, in the experiment on M14 melanoma, the growth was 100%.

Take `C/C(=N\O)[C@H]1C[C@]23CC[C@]4(C)[C@H](CC[C@@H]5[C@@]6(C)CC/C(=N/O)C(C)(C)[C@@H]6CC[C@]54C)[C@H]2[C@H](C)C1(C)OC3`: the growth in the experiment on NCI-H23 lung was 96.5%; in the experiment on NCI-H226 lung it was 91.9%; in the experiment on NCI-H322M lung it was 114%; in the experiment on HOP-62 NSCLC, 88.5%; in the experiment with NCI-H460 lung it was 106%; in the experiment with HOP-92 NSCLC it was 106%. For the same molecule, the growth is 94.7% with A549/ATCC NSCLC; 92.1% with 786-0 renal; 116% in the experiment with COLO 205 colon; 94.4% in the experiment with DU-145 prostate; 101% with K-562 leukemia; 106% with MALME-3M melanoma. The growth is 99% in the experiment with MDA-MB-231 breast; 58.1% in the experiment on RXF 393 renal; 89.4% in the experiment on SF-268 CNS; 101% in the experiment with SF-295 CNS; 103% in the experiment on SF-539 CNS; 110% in the experiment with UACC-257 melanoma. Further, the growth with M14 melanoma is 105%.

With `CN(C)C(=O)c1cc(-c2ccc3ncnc(NCc4ccccc4)c3c2)cnc1N`, the growth was 91.6% in the experiment with NCI-H23 lung; 91.8% with NCI-H226 lung; 87% in the experiment on NCI-H322M lung; 63.2% in the experiment on HOP-62 NSCLC; 104% with NCI-H460 lung; 81.1% in the experiment on HOP-92 NSCLC. Further, the growth was 72.9% in the experiment on A549/ATCC NSCLC; 67.7% in the experiment with 786-0 renal; 116% in the experiment on COLO 205 colon; 55.6% with DU-145 prostate; 95.9% in the experiment on K-562 leukemia; 101% with MALME-3M melanoma. Besides, the growth is 70% with MDA-MB-231 breast; -4.14% (active) in the experiment with RXF 393 renal; 65.7% with SF-268 CNS; 91.7% in the experiment on SF-295 CNS; 90.4% in the experiment with SF-539 CNS; 94.4% with UACC-257 melanoma.

As to `Nn1c(N/N=C/c2nc3ccccc3s2)n[nH]c1=S`, the growth with NCI-H23 lung is 91.8%; in the experiment on NCI-H226 lung, 104%; in the experiment with NCI-H322M lung, 109%; in the experiment with HOP-62 NSCLC, 74.8%; with NCI-H460 lung, 110%; in the experiment on HOP-92 NSCLC, 98.7%. For the same molecule, the growth is 95.3% in the experiment with A549/ATCC NSCLC; 96.1% in the experiment with 786-0 renal; 115% in the experiment on COLO 205 colon; 97.5% with DU-145 prostate; 108% in the experiment with K-562 leukemia; 109% in the experiment with MALME-3M melanoma. The growth was 88.2% in the experiment with MDA-MB-231 breast; 83.9% in the experiment with RXF 393 renal; 93.2% with SF-268 CNS; 105% with SF-295 CNS; 103% in the experiment on SF-539 CNS; 109% in the experiment with UACC-257 melanoma. Also, the growth with M14 melanoma is 111%.

Take `C=C(C)[C@@H]1CC[C@]2(COP(=O)(OCC)OCC)CC[C@]3(C)[C@H](CC[C@@H]4[C@@]5(C)CCCNC(C)(C)[C@@H]5CC[C@]43C)[C@@H]12`: the growth in the experiment with NCI-H23 lung is 37.1%; with NCI-H226 lung, 53.8%; in the experiment on NCI-H322M lung, 84.7%; in the experiment on HOP-62 NSCLC, 62.9%; in the experiment on NCI-H460 lung it was -32.8% (active); in the experiment with HOP-92 NSCLC it was 41%. The growth in the experiment with A549/ATCC NSCLC is 36.3%; in the experiment on 786-0 renal, 35.7%; in the experiment with COLO 205 colon it was -15.4% (active); in the experiment on DU-145 prostate, 31.8%; in the experiment on K-562 leukemia, -10.7% (active); in the experiment with MALME-3M melanoma it was -51.8% (active). Besides, the growth in the experiment with MDA-MB-231 breast was 52%; in the experiment on RXF 393 renal, -8.28% (active); with SF-268 CNS, 50.1%; in the experiment on SF-295 CNS, 19.8%; in the experiment with SF-539 CNS, 57.7%; with UACC-257 melanoma, 29.1%. Moreover, the growth in the experiment on M14 melanoma was -46.4% (active).

The values above are taken from PubChem BioAssay (NCI).
